Only some compounds are listed: those with a hit (about 12% of all), similar ones and a draw of the others.
G9a block – blocks human histone lysine methyltransferase G9a; G9a H3K9 monomethylation, AlphaScreen, 2 h; Potency, µM (highest dose often 102 µM), without a hit: at the highest dose activity, negative = inhibition, usual class: inhibitors; 8.8% of 350,000 active; AID 504332; also: % is scaled to controls: 0 for no effect and ±100 for the full control effect; nearly all actives have a fitted effect of over 75% in size
Target sequence (Q96KQ7 913-1193 limits assumed): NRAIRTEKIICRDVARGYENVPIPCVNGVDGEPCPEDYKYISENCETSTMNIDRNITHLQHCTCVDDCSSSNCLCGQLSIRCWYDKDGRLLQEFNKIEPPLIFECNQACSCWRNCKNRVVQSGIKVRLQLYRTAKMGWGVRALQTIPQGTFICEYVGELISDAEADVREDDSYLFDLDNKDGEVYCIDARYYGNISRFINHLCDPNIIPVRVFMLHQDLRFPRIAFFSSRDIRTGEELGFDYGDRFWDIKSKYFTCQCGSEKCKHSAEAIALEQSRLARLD
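G9a (20 nM) was preincubated 15 min with compound, then reacted 2 h at room temperature with 500 nM biotin-H3K9 peptide and 20 µM SAM. Monomethyl-H3K9 detected by AlphaScreen using anti-H3K9me1 antibody.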
Sfp inh – Sfp phosphopantetheinyl transferase inhibition | Potency, µM, for the others: largest response in the series, negative = inhibition, most hits filed as inhibitors | 3.5% of 310,000 active | Biochemical Sfp PPTase activity, qHTS;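 also: the enzyme is Sfp with the accession as filed and its product quenches rhodamine fluorescence; 0% = enzyme reaction without inhibitor and -100% = no enzyme wells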
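Step 1, compound plus 15 nM Sfp-PPTase, 15 min, room temperature. Step 2, add rhodamine-CoA (5 uM) and BHQ-2-YbbR (12.5 uM). Step 3, read 525/598 nm fluorescence at 0 and 30 min.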
BAZ2B block – blocks human BAZ2B; AID 504333; 4.4% of 360,000 active; AlphaScreen BAZ2B-H3K14Ac peptide displacement; Potency, µM (top dose mostly 114 µM), without a hit: at the top dose activity change, negative = inhibition, usual class: inhibitors; Q9UIF8; also: % is scaled to controls: 0 for no effect and ±100 for the full control effect; nearly all actives have a fitted effect of over 60% in size
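BAZ2B 50 nM plus b-H3(5-23)K14Ac 50 nM, PBS pH 7.4/0.01% Tween-20, 30 min RT; compound added (max 110 uM), 30 min RT; streptavidin donor/Ni-chelate acceptor beads 10 ug/mL final, 20 min dark; AlphaScreen read.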
HP1b chromo inh – blocks HP1-beta chromodomain binding to methylated histone tails. P83916. AlphaScreen HP1-beta / biotin-H3K9me3 peptide binding. Potency, µM (doses to about 114 µM), without a hit: at the top dose activity change, negative = inhibition, usual class: inhibitors. 0.56% of 390,000 active. AID 540317; also: nearly all actives have a fitted effect of over 70% in size
Target sequence (P83916 whole entry, looked up): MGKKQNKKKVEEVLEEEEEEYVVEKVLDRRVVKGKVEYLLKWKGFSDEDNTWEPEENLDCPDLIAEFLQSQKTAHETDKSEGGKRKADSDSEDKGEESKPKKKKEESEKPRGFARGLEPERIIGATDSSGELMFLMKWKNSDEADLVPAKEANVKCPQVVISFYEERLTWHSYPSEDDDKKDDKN
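HP1-beta protein (50 nM final) preincubated 30 min at room temperature with biotinylated H3(1-18)K9me3 peptide (50 nM) in PBS pH 7.4, 0.01% Tween-20, then compound added for 30 min. AlphaScreen streptavidin donor/nickel chelate acceptor beads (10 ug/mL final), 30 min dark, luminescence read.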
JMJD2A Tudor – blocks the human JMJD2A Tudor domain; AlphaScreen JMJD2A-Tudor / H3K4me3 peptide binding; Potency, µM (titrated, usually from 114 µM), without a hit: top-dose activity change, negative = inhibition, usual class: inhibitors; 4.4% of 390,000 active; AID 504339; also: % is scaled to controls: 0 for no effect and ±100 for the full control effect; nearly all actives have a fitted effect of over 50% in size
L3MBTL1 inh – inhibitors of human L3MBTL1 | Q9Y468 | AlphaScreen L3MBTL1–H3K9me1 peptide binding | Potency, µM (top dose mostly 57.1 µM), inactives show at the highest dose activity, negative = inhibition, hits mostly inhibitors | 0.66% of 230,000 active | AID 485360; also: % is scaled to controls: 0 for no effect and ±100 for the full control effect; nearly all actives have a fitted effect of over 60% in size
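Displacement of a biotinylated histone H3(1-15) peptide monomethylated at Lys9 (75 nM) from L3MBTL1 (50 nM) was measured by AlphaScreen after a 30 min room-temperature compound incubation; cefsulodin titration served as intraplate control.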
Starred values were filed as active, the others as inactive; u = inconclusive; x = not tested or not shown; [ ] = another dose, or the depositor's remark. Calls follow the shape of the dose curve; as a rule, active = well fitted curve in the direction sought with a large enough effect; inconclusive = small, poorly fitted or top-dose-only effect, or another doubt; inactive = no such curve, though single readings can be large; an effect the other way counts as inactive or inconclusive. Potency is read from the fitted curve at half-maximal effect.

SMILES	G9a block	Sfp inh	BAZ2B block	HP1b chromo inh	JMJD2A Tudor	L3MBTL1 inh
C/C(=N\O)c1ccc2c3c([nH]c2c1)CCCC3	u	-9.3%	39.8µM*	-15.1%	u	-4.6%[11.4 µM]
COC(C(=O)N/N=C(\C)CC(=O)Nc1ccc(Cl)cc1C)c1ccccc1 (stereo unspecified)	-14.0%	11.0%	-3.1%	32.6%	-13.3%	2.9%
Cc1nc(C)c(C(=O)Nc2nc3c(C)cccc3s2)o1	14.1µM*	50.1µM*	35.5µM*	u	35.5µM*	20µM*
O=Cc1sc(=O)n(Cc2cccc(C(=O)O)c2)c1Cl	u	44.7µM*	1.9%	40.5%[57 µM]	-17.0%	-29.8%
COc1cccc(C2CC(=O)Nc3cc4c(cc32)OCCO4)c1OC(C)C (stereo unspecified)	44.7µM*	5.6%	-33.7%	u	u	-4.6%
CC(=O)N1CCCc2ccc(NC(=O)c3ccc(C(F)(F)F)cc3)cc21	56.1%[59 µM]	x	3.7%	32.2%	-13.6%	x
COc1ccc2c(c1)-c1nc(NC(=O)c3cc(Cl)ccc3OC)sc1CC2	20µM*	x	-9.7%	21.2%	-18.2%	x
COc1ccc(-c2cn(-c3ccc(C)cc3)c(=O)n2CC(=O)Nc2cccc(F)c2)cc1	u	7.8%	u	-19.1%	79.4µM*	x
Cc1cc(NCCC(C)C)n2nc(C)c(-c3ccccc3)c2n1	68.7%[59 µM]	56.2µM*	48.2%	168.8%	56.8%	x
O=C(N/N=C/c1ccoc1)c1ccc(Cl)cc1	44.7µM*	50.1µM*	-34.7%	14.5%	-15.8%	x
CCCCC(=O)Nc1ccc2c(c1)nc1n2CCOC1	10.5%	9.9%	7.2%	-11.5%	79.4µM*	8.2%
COc1ccc(/C=C(\NC(=O)c2ccccc2)C(=O)NC2CCCCC2)cc1	-2.2%[59 µM]	x	2.6%	24.1%	-16.7%	x
Cn1c(NC2=NC3(CCCC3)C3=C(CCCC3=O)N2)nc2ccccc21	x	x	x	x	6.4%	x
COc1ccc(CNc2ccc(C)cc2)cc1Br	u	-13.5%	50.1µM*	u	-35.9%[57.1 µM]	u
O=S(=O)(c1ccccc1)N1CCN(C(=S)Nc2ccc(Br)cc2)CC1	x	-1.9%	-15.1%	45.5%	-17.8%	x
CCOC(=O)c1c(NC(=O)c2cc3nc(-c4ccccc4)cc(C(F)(F)F)n3n2)sc2c1CCC(C)C2 (stereo unspecified)	10.5%[59 µM]	x	2.7%	26.1%	-10.3%	x
COc1ccc(-c2cc(C(=O)N/N=C/c3ccc4c(c3)OCO4)c3ccccc3n2)c(OC)c1	12.1%[2.33 µM]	8.8%	-3.0%	18.4%	-13.8%	-10.3%
COc1cc(OC)c(NC2=CC(=O)C(=O)c3ccccc32)cc1Cl	39.8µM*	-6.0%	u	u	u	x
Cc1ccc(NC(=O)CN2C(=O)COc3ccc(S(=O)(=O)N4CCCCCC4)cc32)cc1Cl	27.7%[59 µM]	x	0.2%	61.9%	9.5%	x
Cc1cc(Br)ccc1OCCOCCN1CCCC1	x	-4.4%	u	2.4%	25.1µM*	-1.5%
COC(=O)c1sccc1NC(=O)c1cccc(Cl)c1	x	x	x	28.3%	14.2%	x
Clc1ccc(OCCN2CCCCC2)cc1Cl	u	-5.8%	u	-56.8%	22.4µM*	0.4%
COCCNc1nc2nonc2nc1N1C[C@H]2CC[C@H]1C2	79.4µM*	-0.5%	3.9%	36.9%	7.2%	9.9%
O=C(OCC(=O)c1cccs1)c1ccccc1	u	13.4%	-33.5%	46.2%	-3.6%	17.0%
COc1ccccc1-c1n[nH]c(=S)o1	u	-18.7%	5.5%	6.6%	-5.3%[11.4 µM]	-2.3%
SMILES	G9a block	Sfp inh	BAZ2B block	HP1b chromo inh	JMJD2A Tudor	L3MBTL1 inh
CCc1c(C)sc(NC(=O)c2cc(-c3ccc(OC)cc3)on2)c1C#N	10µM*	x	-2.5%	9.0%	2.4%	x
CC1OC2(C)OC(=N)C1(C#N)C(C#N)(C#N)C2c1ccccc1 (stereo unspecified)	-5.7%[59 µM]	-3.1%	-17.6%	23.0%	-6.4%	-7.1%
CCC(=O)N1CCc2cc(Br)cc(S(=O)(=O)CCC(=O)NCc3ccco3)c21	-14.9%[59 µM]	-0.8%	-1.8%	20.1%	-23.7%	-24.4%
CC(=O)OC[C@@H]1O[C@@H](O/N=C2/C[C@@H](O)[C@@H](O)[C@@H]3[C@@H]4C(=O)N([C@@H](C)c5ccccc5)C(=O)[C@H]4CC[C@H]23)[C@H](OC(C)=O)[C@H](OC(C)=O)[C@@H]1OC(C)=O	x	1.8%	x	x	x	x
CCOC(=O)c1ccccc1NC(=O)c1c2c(nc3ccccc13)C(=O)N(C1CCCCC1)C2	-0.9%[59 µM]	x	-1.9%	36.5%	-7.0%	x
CC1(c2nnc(-c3cccc(Cl)c3)o2)CC(c2cccc([N+](=O)[O-])c2)=NO1 (stereo unspecified)	44.7µM*	2.0%	-35.4%	3.4%	u	-3.1%
Cc1ccc(O)c(Nc2nc3ccccc3c3nncn23)c1	14.3%[59 µM]	x	-0.5%	12.9%	-15.1%	x
CCc1ccc(C(=O)CSc2nc(-c3ccccc3)nc3c2CCCC3)cc1	18.6%[59 µM]	x	6.9%	91.4%	20.4%	x
COc1ccc(C(=O)NC(=S)NNC(=O)CNC(=O)C2CCCCC2)cc1	8.91µM*	-22.5%	x	0.2%	u	x
Cc1cccc(NC(=S)N2CCN(S(=O)(=O)c3ccccc3)CC2)c1	u	3.5%	-22.9%	29.8%	-19.2%	x
Cc1ccc(NCCCn2ccc(NC(=O)OCc3ccccc3)nc2=O)cc1C	x	x	x	u	56.2µM*	x
Cc1ccc(S(=O)(=O)N2CC(=NO)C2)cc1	44.7µM*	4.3%	-3.8%	35.8%	-6.2%	0.1%
Cc1ccc(-c2csc(-c3cc4c([nH]c3=O)CC(c3ccccc3)CC4=O)n2)cc1 (stereo unspecified)	2.51µM*	x	79.4µM*	15.2%	89.1µM*	x
Cc1cccc(OCc2nc(C#N)c(N3CCCC3)o2)c1	x	-8.3%	39.8µM*	u	-35.4%	u
CCC(=O)OC1C(N(C)C)CC(C)O[C@H]1O[C@H]1[C@H](C)[C@@H](O[C@H]2CC(OC)[C@@H](O)C(C)O2)[C@H](C)C(=O)O[C@@H](CC)[C@](C)(O)[C@@H](O)[C@H](C)C(=O)[C@@H](C)C[C@]1(C)O (stereo partly specified)	-12.4%[12.7 µM]	13.3%	x	x	x	x
O=C(Nc1ccc2c(c1)OCCO2)c1cccnc1	-0.7%[59 µM]	14.2%	u	30.4%	89.1µM*	4.2%
CCOc1ccc(CC(=O)NCc2ccc3c(c2)CCN3C(C)=O)cc1OCC	1.4%[59 µM]	x	-10.5%	23.5%	-6.3%	x
CSc1ccc(-c2sc(Nc3ccccc3)n[n+]2-c2ccccc2)cc1	35.5µM*	u	44.7µM*	-26.8%	56.2µM*	-12.5%
O=C(NCc1ccco1)c1nc2ccccc2s1	-16.1%[12.7 µM]	22.8%	-4.6%	12.4%	-34.0%	2.5%
C=C(C)C(=O)Nc1cccc(C2=NOC3(C2)C[C@@H](C(N)=O)N(C(=O)c2cc([N+](=O)[O-])cc([N+](=O)[O-])c2)C3)c1 (stereo partly specified)	u	2.7%	28.2µM*	20µM*	28.2µM*	x
COc1cc(OC)c(NC(=O)N2CCCn3nc(C)cc32)cc1Cl	-7.6%[59 µM]	x	5.3%[57.1 µM]	45.8%	-3.2%	x

Bioassay records deposited in PubChem by National Center for Advancing Translational Sciences (NCATS).
